# Results published in PubChem BioAssay (NCATS).
# Results filed as inconclusive are left out. Entries that show only a call come without a potency. Activity calls are given as the source filed them. Unless noted, the call rests on the fitted dose curve; in most records, active means well fitted curve in the direction sought with a large enough effect; inconclusive means small, poorly fitted or top-dose-only effect, or another doubt; inactive means no such curve, though single readings can be large; an effect the other way counts as inactive or inconclusive.
# Assays:
# [1] = target: M-phase phosphoprotein 8 (Homo sapiens) (UniProt Q99549); test: qHTS Validation Assay for Inhibitors for MPP8 Chromodomain Interactions with Methylated Histone Tails (AID 488949);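 further: AlphaScreen signal from MPP8 chromodomain bound to biotinylated H3K9me3 peptide; top concentration of the series differs between compounds; nearly all actives have a fitted effect of over 55% in size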
# Outline: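 Disruption of the preformed MPP8–trimethyl-H3K9 peptide complex (both 50 nM, 30 min, RT) is measured after 30 min compound exposure, using AlphaScreen proximity beads; aurintricarboxylic acid titration serves as plate control.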
# [2] = target: Chromobox protein homolog 1 (Homo sapiens) (UniProt P83916); test: qHTS Validation Assay for Inhibitors of HP1-beta Chromodomain Interactions with Methylated Histone Tails (AID 488953); further: nearly all actives have a fitted effect of over 50% in size; further: potency means the concentration at half of the fitted maximal effect
# Chain of Chromobox protein homolog 1 (Homo sapiens) (P83916 whole entry, looked up): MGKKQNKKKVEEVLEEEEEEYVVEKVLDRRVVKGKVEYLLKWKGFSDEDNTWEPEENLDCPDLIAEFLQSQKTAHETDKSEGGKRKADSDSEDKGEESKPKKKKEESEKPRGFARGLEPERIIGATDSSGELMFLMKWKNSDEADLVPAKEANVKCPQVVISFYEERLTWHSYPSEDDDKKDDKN
# Outline: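 HP1-beta (50 nM) preformed 30 min with biotinylated H3(1-18)K9me3 peptide (50 nM) in PBS pH 7.4, 0.01% Tween-20. Compounds added for 30 min at room temperature. Complex disruption read by AlphaScreen with streptavidin donor/nickel chelate acceptor beads (10 ug/mL each).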
# [3] = target: Transient receptor potential cation channel subfamily V member 1 (Homo sapiens) (UniProt Q8NER1); test: HTS Assay for Compounds that Act as Enhancers of the Vanilloid Receptor 1 (AID 488979)
# Chain of Transient receptor potential cation channel subfamily V member 1 (Homo sapiens) (Q8NER1 whole entry, looked up): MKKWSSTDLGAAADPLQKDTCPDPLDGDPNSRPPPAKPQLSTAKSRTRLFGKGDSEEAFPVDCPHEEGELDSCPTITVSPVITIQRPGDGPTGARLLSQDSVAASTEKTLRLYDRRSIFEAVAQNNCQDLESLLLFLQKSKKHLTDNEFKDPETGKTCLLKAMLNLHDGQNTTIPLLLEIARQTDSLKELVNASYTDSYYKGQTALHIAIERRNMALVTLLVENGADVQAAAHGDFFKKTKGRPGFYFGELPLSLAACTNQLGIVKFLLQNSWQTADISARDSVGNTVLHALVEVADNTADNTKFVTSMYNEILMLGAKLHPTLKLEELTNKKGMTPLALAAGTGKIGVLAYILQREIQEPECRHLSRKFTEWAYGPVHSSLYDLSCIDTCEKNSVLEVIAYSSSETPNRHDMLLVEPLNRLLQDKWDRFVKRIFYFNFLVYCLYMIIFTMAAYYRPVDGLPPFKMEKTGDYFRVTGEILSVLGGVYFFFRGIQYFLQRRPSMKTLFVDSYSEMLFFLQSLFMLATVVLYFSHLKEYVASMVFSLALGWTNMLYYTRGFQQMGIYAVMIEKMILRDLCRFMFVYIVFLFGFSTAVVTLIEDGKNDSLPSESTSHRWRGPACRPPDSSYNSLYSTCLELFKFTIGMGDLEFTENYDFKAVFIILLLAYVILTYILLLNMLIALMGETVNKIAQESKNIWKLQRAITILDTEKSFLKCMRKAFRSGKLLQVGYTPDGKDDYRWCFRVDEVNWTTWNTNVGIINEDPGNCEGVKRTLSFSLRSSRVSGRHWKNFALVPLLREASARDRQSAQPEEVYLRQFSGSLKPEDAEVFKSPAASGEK
# Outline: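 TRPV1 cells loaded with Fluo-8 calcium dye; compound added and Ca2+ signal (ex 480/em 520 nm) followed 3 min, then capsaicin at EC20 added and read 2 more min to detect enhancement.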
# [4] = target: Thyrotropin receptor (Homo sapiens) (UniProt P16473); test: qHTS Assay for Antagonists of the Thyroid Stimulating Hormone Receptor (AID 488980); further: series mostly up to about 58 µM
# Outline: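 Cells expressing human TSHR (HEK293) are dispensed in HBSS/HEPES containing 70 uM RO 20-1724, compound is added, then TSH at EC80 (4 nM final). Antibody in lysis buffer follows, 30 minutes at room temperature before HTRF detection.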
# [5] = target: D(1A) dopamine receptor (Homo sapiens) (UniProt P21728); test: HTS Assay for Allosteric Agonists of the Human D1 Dopamine Receptor: Primary Screen for Agonists (AID 488981)
# Chain of D(1A) dopamine receptor (Homo sapiens) (P21728 whole entry, looked up): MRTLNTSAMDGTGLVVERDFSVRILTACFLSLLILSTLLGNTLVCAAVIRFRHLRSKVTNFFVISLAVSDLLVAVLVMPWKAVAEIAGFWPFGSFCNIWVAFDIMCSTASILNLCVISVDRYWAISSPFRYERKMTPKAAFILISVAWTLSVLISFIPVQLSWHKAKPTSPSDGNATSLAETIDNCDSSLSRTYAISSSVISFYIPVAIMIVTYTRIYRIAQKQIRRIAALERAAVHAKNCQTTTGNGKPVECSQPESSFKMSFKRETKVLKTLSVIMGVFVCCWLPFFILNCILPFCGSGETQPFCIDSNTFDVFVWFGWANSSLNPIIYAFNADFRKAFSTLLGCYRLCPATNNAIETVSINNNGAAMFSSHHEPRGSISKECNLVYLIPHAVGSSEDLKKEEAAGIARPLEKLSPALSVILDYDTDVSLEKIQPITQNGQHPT
# Outline: (§1)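 Tetracycline-induced HEK293 Trex D1 cells with forced coupling to calcium, loaded with no-wash calcium dye; kinetic fluorescence read 180 s after compound addition for agonism, then a further 180 s after an EC20 dopamine challenge for potentiation.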
# [6] = target: D(1A) dopamine receptor (Homo sapiens) (UniProt P21728); test: HTS Assay for Allosteric Agonists of the Human D1 Dopamine Receptor: Primary Screen for Potentiators (AID 488982)
# Outline: as §1
# [7] = target: D(1A) dopamine receptor (Homo sapiens) (UniProt P21728); test: HTS Assay for Allosteric Agonists of the Human D1 Dopamine Receptor: Primary Screen for Antagonists (AID 488983);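 further: calcium flux response to an EC80 dopamine challenge measured with no-wash dye; nearly all actives have a fitted effect of over 65% in size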
# Outline: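 Tetracycline-induced HEK293 T-REx D1 line, force-coupled to calcium flux, read with no-wash calcium dye. Compound added after 10 s baseline, read 180 s for agonism, then EC80 dopamine added and read a further 180 s.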
# [8] = target: Thyrotropin-releasing hormone receptor (Homo sapiens) (UniProt P34981); test: qHTS for Small Molecule Agonists and Allosteric Enhancers of Human TRH Receptor: Validation Screen for Agonists (AID 493127;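 active means calcium activation more than 3 SD above the typical response in the agonist read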); details: TRH receptor agonist cell assay; at 2 µM; stronger effect = higher value
# Chain of Thyrotropin-releasing hormone receptor (Homo sapiens) (P34981 whole entry, looked up): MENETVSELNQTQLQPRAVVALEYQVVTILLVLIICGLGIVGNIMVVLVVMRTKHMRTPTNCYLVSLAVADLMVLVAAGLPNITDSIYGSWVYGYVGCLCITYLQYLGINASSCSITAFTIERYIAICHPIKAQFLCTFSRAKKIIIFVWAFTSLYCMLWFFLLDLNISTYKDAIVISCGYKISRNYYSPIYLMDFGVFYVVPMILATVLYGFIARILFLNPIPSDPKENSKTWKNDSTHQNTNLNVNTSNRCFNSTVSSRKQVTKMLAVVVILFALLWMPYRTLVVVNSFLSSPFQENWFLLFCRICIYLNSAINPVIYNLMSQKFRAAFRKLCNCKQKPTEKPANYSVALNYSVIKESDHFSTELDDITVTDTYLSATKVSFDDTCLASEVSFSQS
# Outline: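 TRHR cells loaded with fluo-8 calcium dye; FDSS kinetic fluorescence (Ex 480/Em 530) read at 1 s/cycle after 23 nL compound addition. Agonist-mode calcium response recorded before the 10 nM TRH (EC20) addition.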
# [9] = Nrf2 qHTS screen for inhibitors: Validation (AID 493153; active means well fitted inhibition curve with a large enough effect in the main read-out, with a control signal flat, not every such curve was filed as active); details: viability change: measured here: cytotoxicity max response
# Outline: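 A549 cells carrying ARE-firefly luciferase reporter, 5000 cells/well in 5% FBS OPTI-MEM, treated with compound over a concentration series for 18-24 h at 37 C. Luciferase luminescence gave Nrf2 activity; CellTiter-Fluor fluorescence gave viability.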
# [10] = qHTS for Inhibitors of Cell Surface uPA Generation: Validation Assay (AID 493164)
# Outline: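 RAW 264.7 cells (4000/well) were plated overnight, then exposed for 18 h at 37 C, 5% CO2 to compounds in a 7-point 1:5 titration (2.45 nM–38.3 uM final). Intracellular ATP was read by ATP-Lite luminescence.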
# [11] = target: Galactokinase (Homo sapiens) (UniProt P51570); test: qHTS Validation Assay for Inhibitors of Human Galactokinase (GALK) (AID 493189)
# Chain of Galactokinase (Homo sapiens) (P51570 whole entry, looked up): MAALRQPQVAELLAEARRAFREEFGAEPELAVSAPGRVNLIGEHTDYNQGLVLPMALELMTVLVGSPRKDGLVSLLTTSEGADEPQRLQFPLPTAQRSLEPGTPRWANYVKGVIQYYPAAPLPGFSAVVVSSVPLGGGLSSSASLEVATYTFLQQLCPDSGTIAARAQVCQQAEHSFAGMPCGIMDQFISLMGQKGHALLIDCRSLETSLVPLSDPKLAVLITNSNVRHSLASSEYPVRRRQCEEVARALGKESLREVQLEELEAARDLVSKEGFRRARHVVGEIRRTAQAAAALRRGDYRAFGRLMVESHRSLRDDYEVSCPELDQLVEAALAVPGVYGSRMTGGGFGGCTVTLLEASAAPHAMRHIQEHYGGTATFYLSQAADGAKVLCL
# Outline: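 Compounds were pin-transferred into ATP buffer, then GALK-galactose mix was added (final 5 nM enzyme, 100 uM galactose, 35 uM ATP). After 1 h at room temperature, remaining ATP was measured luminescently.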
# [12] = Validation screen for small molecules that induce DNA re-replication in SW480 colon adenocarcinoma cells (AID 504364)
# Outline: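 SW480 cells (250/well) exposed 48 h at 37 C, 5% CO2, then Hoechst-stained 40 min. Nuclear DNA content imaged by fluorescence scanning (405 nm excitation, 500-530 nm emission); re-replication scored as increased nuclei with elevated intensity.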
# [13] = target: Peptidyl-prolyl cis-trans isomerase NIMA-interacting 1 (Homo sapiens) (UniProt Q13526); test: qHTS Validation Assay to Find Inhibitors of Pin1 (AID 504536; active means well fitted inhibition curve with a large enough effect in the polarisation, with a control signal flat, not every such curve was filed as active; the % refers to the polarisation)
# Chain of Peptidyl-prolyl cis-trans isomerase NIMA-interacting 1 (Homo sapiens) (Q13526 whole entry, looked up): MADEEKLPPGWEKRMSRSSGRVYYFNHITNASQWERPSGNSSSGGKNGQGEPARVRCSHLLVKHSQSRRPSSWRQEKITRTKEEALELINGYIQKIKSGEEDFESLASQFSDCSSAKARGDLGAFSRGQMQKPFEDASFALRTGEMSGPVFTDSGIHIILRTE
# Outline: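 Fluorescence polarization competition: compounds (titration) displace HiFluor-488-labeled Pin1-1b peptide from Pin1 (0.3 uM final) in pH 7.5 HEPES buffer with DTT, 10 min at room temperature; %Activity normalized to no-enzyme wells, curves fitted.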
# [14] = target: Phosphoglycerate kinase, glycosomal (Trypanosoma brucei brucei) (UniProt P07378); test: qHTS Validation Assay to Find Inhibitors of Phosphoglycerate Kinase (AID 504547)
# Outline: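 PGK activity was coupled to GAPDH (100nM final), which generates the unstable substrate 1,3-bisphosphoglycerate in-well. Reactions ran 60 minutes at room temperature in 100mM TEA pH 7.6, 5mM MgCl2, 0.01% Tween-20, then Kinase-Glo Plus luminescence was read.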
# [15] = target: Ubiquitin carboxyl-terminal hydrolase 1 (Homo sapiens) (UniProt O94782); test: Inhibitors of USP1/UAF1: Pilot qHTS (AID 504865);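 further: rhodamine fluorescence freed from ubiquitin-rhodamine substrate followed over time; top concentration of the series differs between compounds; nearly all actives have a fitted effect of over 35% in size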
# Outline: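 Kinetic fluorescence assay: 1nM USP1/UAF1, 15 min compound preincubation, then 150nM Ub-Rho; 480/540 nm.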
# [16] = qHTS for Inhibitors of ATXN expression: Validation of Cytotoxic Assay (AID 588349); further: potency means the concentration at half of the fitted maximal effect
# Outline: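 HEK293 cells treated with titrated compound for 72 hr at 37 degrees C; viability read as intracellular ATP by CellTiter Glo luminescence.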
# [17] = qHTS for Inhibitors of ATXN expression: Validation (AID 588378); further: nearly all actives have a fitted effect of over 75% in size; further: potency means the concentration at half of the fitted maximal effect
# Outline: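 Validation of ATXN2 expression inhibitors uses a cell-based luciferase fusion reporter in HEK293 cells, with 24 h compound exposure and paired viability (fluorescence) and reporter (luminescence) end-point reads.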
# [18] = target: ATP-dependent 6-phosphofructokinase (Trypanosoma brucei brucei) (UniProt O15648); test: qHTS Assay to Find Inhibitors of T. brucei phosphofructokinase: hit validation (AID 492961);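 further: luminescence reports ADP formed as PFK phosphorylates fructose-6-phosphate with ATP; series mostly up to about 51 µM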
# Outline: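 Inhibition of parasite PFK is measured as reduced ADP formation, quantified via luciferase after ATP depletion. Assay used 0.1 mM ATP, 0.5 mM F6P, 1.25 nM enzyme, 45 min incubation.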
# [19] = target: phosphoglycerate mutase (Leishmania major) (UniProt Q4Q090); test: qHTS Validation Assay to Find Inhibitors of Phosphoglycerate Mutase (AID 504548);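 further: end-point luminescence from Kinase-GloPlus after the PGAM reaction; series mostly up to about 58 µM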
# Chain of phosphoglycerate mutase (Leishmania major) (Q4Q090 1-553): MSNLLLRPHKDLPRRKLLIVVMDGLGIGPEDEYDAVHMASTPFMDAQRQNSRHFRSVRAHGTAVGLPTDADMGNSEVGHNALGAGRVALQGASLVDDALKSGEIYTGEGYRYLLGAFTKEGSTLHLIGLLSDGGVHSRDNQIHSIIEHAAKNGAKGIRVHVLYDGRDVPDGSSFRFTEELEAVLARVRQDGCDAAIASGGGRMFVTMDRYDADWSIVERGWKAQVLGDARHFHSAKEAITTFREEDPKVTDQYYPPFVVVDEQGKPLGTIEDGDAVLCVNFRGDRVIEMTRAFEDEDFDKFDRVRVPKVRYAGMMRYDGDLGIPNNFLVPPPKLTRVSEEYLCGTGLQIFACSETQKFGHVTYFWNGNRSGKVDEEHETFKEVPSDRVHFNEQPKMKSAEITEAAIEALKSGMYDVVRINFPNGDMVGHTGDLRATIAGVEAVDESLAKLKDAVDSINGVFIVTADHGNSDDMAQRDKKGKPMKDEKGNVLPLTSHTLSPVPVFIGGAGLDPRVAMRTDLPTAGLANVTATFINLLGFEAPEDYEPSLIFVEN
# Outline: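 Inhibition of L. major PGAM was assessed by Kinase-GloPlus luminescence following a 45-minute room-temperature reaction with enzyme at 1.25nM final.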
# [20] = target: ATPase family AAA domain-containing protein 5 (Homo sapiens) (UniProt Q96QE3); test: Validation screen for small molecules that inhibit ELG1-dependent DNA repair in human embryonic kidney (HEK293T) cells expressing luciferase-tagged ELG1 (AID 493107);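 further: cells co-treated with the DNA-damaging agent 5-fluorouridine alongside compound; series mostly up to about 46 µM; inhibitors lower the ELG1-luciferase luminescence signal; nearly all actives have a fitted effect of over 70% in size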
# Chain of ATPase family AAA domain-containing protein 5 (Homo sapiens) (Q96QE3 whole entry, looked up, the tested form may be a part): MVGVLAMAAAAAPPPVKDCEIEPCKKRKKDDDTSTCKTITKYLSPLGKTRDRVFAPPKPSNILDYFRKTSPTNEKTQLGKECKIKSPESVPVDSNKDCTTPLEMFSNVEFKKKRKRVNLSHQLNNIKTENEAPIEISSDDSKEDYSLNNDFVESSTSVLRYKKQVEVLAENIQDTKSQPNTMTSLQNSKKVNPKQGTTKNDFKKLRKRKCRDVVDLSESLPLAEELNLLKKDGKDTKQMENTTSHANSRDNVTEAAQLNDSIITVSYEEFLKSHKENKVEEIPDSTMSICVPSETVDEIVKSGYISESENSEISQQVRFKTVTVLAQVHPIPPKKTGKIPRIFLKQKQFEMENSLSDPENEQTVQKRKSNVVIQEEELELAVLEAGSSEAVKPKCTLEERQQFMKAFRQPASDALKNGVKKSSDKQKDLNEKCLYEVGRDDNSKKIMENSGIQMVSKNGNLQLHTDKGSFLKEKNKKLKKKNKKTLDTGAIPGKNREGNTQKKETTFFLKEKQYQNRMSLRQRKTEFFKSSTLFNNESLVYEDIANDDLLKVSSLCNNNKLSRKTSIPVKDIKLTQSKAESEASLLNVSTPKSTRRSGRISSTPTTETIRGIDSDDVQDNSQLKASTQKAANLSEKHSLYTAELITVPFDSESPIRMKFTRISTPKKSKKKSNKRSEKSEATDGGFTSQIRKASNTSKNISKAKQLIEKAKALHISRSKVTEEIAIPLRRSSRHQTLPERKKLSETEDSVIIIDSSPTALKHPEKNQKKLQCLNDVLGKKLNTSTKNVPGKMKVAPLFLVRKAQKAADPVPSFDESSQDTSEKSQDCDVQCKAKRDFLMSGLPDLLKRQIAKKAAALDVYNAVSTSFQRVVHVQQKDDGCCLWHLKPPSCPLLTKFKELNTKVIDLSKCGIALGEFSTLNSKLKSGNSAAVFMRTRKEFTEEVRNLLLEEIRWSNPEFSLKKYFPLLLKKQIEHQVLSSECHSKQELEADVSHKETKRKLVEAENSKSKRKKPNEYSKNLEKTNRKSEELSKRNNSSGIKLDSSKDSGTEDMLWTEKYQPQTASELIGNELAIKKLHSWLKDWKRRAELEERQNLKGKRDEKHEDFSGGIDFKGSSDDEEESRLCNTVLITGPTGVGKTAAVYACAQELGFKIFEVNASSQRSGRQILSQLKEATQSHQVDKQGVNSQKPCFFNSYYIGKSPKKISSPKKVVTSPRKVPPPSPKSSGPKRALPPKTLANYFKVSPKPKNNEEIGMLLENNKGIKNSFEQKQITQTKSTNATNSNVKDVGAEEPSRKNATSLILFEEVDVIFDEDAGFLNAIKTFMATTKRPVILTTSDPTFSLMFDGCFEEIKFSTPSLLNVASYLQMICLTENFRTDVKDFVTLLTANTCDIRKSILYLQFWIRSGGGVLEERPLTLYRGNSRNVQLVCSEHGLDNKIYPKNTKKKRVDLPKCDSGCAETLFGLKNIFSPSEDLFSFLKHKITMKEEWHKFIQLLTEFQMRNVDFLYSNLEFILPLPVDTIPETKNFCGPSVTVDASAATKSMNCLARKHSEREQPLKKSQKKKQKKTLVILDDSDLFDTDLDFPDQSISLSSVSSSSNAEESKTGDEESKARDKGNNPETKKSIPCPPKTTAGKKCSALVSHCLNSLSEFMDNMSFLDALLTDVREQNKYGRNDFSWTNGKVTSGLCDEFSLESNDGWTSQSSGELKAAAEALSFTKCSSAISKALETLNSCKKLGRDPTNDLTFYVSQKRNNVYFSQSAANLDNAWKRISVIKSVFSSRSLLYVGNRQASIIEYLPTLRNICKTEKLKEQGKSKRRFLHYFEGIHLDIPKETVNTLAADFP
# Outline: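 HEK293T cells expressing luciferase-tagged ELG1, 2,000 per well, treated with 5-fluorouridine plus compound for 16 h at 37 C. ONE-Glo luminescence after 30 min at room temperature reports ELG1 reporter level.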
smiles,measurement,setting,value
O=c1cc(-c2ccc(O)cc2)oc2cc(O)cc(O)c12,Potency,[1],inactive
same,Potency,[2],inactive
same,outcome,[3],inactive
same,outcome,[4],inactive
same,outcome,[5],inactive
same,outcome,[6],inactive
same,Potency,[7],inactive
same,activation,[8],0.5% (inactive)
same,outcome,[9],inactive
same,viability change,[9],-8.56%
same,outcome,[10],inactive
same,outcome,[11],inactive
same,outcome,[12],inactive
same,outcome,[13],inactive
same,outcome,[14],inactive
same,Potency,[15],inactive
same,Potency,[16],inactive
same,Potency,[17],inactive
CC1=C(/C=C/C(C)=C/C=C/C(C)=C/C(=O)Nc2ccc(O)cc2)C(C)(C)CCC1,Potency,[1],inactive
same,Potency,[2],39.8 µM (active)
same,outcome,[4],inactive
same,outcome,[5],inactive
same,outcome,[18],inactive
same,activation,[8],-0.438% (inactive)
same,outcome,[10],inactive
same,outcome,[11],inactive
same,outcome,[12],inactive
same,outcome,[13],inactive
same,outcome,[14],inactive
same,outcome,[19],inactive
same,Potency,[15],inactive
same,Potency,[16],31.6 µM (active)
same,Potency,[17],31.6 µM (active)
CC(=O)c1ccc(S(=O)(=O)NC(=O)NC2CCCCC2)cc1,Potency,[1],inactive
same,Potency,[2],inactive
same,outcome,[3],inactive
same,outcome,[4],inactive
same,outcome,[5],inactive
same,outcome,[6],inactive
same,Potency,[7],inactive
same,outcome,[20],inactive
same,activation,[8],0.188% (inactive)
same,outcome,[9],inactive
same,viability change,[9],1.61%
same,outcome,[10],inactive
same,outcome,[11],inactive
same,outcome,[12],inactive
same,outcome,[13],inactive
same,outcome,[14],inactive
same,outcome,[19],inactive
same,Potency,[15],inactive
same,Potency,[16],inactive
same,Potency,[17],inactive
CCN(CC)CCNC(=O)c1ccc(N)cc1,Potency,[1],inactive
same,Potency,[2],inactive
same,outcome,[4],inactive
same,outcome,[5],inactive
same,outcome,[6],inactive
same,Potency,[7],inactive
same,outcome,[20],inactive
same,outcome,[9],inactive
same,viability change,[9],-14%
same,outcome,[10],inactive
same,outcome,[11],inactive
same,outcome,[12],inactive
same,outcome,[14],inactive
same,outcome,[19],inactive
same,Potency,[16],inactive
same,Potency,[17],inactive
CCCNC(=O)NS(=O)(=O)c1ccc(Cl)cc1,Potency,[1],inactive
same,Potency,[2],inactive
same,outcome,[3],inactive
same,outcome,[4],inactive
same,outcome,[5],inactive
same,outcome,[6],inactive
same,Potency,[7],inactive
same,outcome,[20],inactive
same,outcome,[9],inactive
same,viability change,[9],-0.767%
same,outcome,[10],inactive
same,outcome,[11],inactive
same,outcome,[12],inactive
same,outcome,[13],inactive
same,outcome,[14],inactive
same,outcome,[19],inactive
same,Potency,[15],inactive
same,Potency,[16],inactive
same,Potency,[17],inactive
O=C1NC(=O)C(c2ccccc2)(c2ccccc2)N1,Potency,[1],inactive
same,Potency,[2],inactive
same,outcome,[3],inactive
same,outcome,[4],inactive
same,outcome,[5],inactive
same,outcome,[6],inactive
same,Potency,[7],inactive
same,outcome,[20],inactive
same,activation,[8],0.438% (inactive)
same,outcome,[9],inactive
same,viability change,[9],-3.24%
same,outcome,[10],inactive
same,outcome,[11],inactive
same,outcome,[12],inactive
same,outcome,[13],inactive
same,outcome,[14],inactive
same,outcome,[19],inactive
same,Potency,[15],inactive
same,Potency,[16],inactive
same,Potency,[17],inactive
O=C1NCC2(CCN(CCc3ccccc3)CC2)O1,Potency,[1],inactive
same,Potency,[2],inactive
same,outcome,[3],inactive
same,outcome,[4],inactive
same,outcome,[5],inactive
same,outcome,[6],inactive
same,Potency,[7],inactive
same,outcome,[18],inactive
same,outcome,[20],inactive
same,activation,[8],0.562% (inactive)
same,outcome,[9],inactive
same,viability change,[9],1.8%
same,outcome,[10],inactive
same,outcome,[11],inactive
same,outcome,[12],inactive
same,outcome,[13],inactive
same,outcome,[14],inactive
same,outcome,[19],inactive
same,Potency,[15],inactive
same,Potency,[16],inactive
same,Potency,[17],inactive
